Measured values reported in PubChem BioAssay (NCATS).
Records with an inconclusive call do not appear. A number with no mark means an inactive call. The call rests on the fitted dose curve; in most records, active means well fitted cell-killing curve with a large enough effect; inconclusive means small, poorly fitted or top-dose-only effect, or effect the other way; inactive means no such curve, though single readings can be large or run the other way.

Assay: Cell Viability - LYMP2-004 (AID 966);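 further: plate controls were DMSO only for no effect and tetraoctylammonium bromide control for full effect; nearly all actives have a fitted effect of over 65% in size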
Conditions: LYMP2-004 lymphoblastoid cell viability, qHTS; series mostly up to 92.2 µM; activity change, negative = cytotoxicity: at the top concentration
Text: NIH Chemical Genomics Center [NCGC]
NIH Molecular Libraries Screening Centers Network [MLSCN]
National Institutes of Environmental Health Sciences [NIEHS]
National Toxicology Program [NTP]
We have developed a 1536-well cell-based assay for quantitative high throughput screening (qHTS) against a number of cell lines to determine in vitro cytotoxicity of small molecules. This particular assay uses a human lymphoblastoid cell line (LYMP2-004) purchased from Coriell Institute for Medical Research.
NCGC Assay Protocol Summary:
The CellTiter-Glo luminescent cell viability assay (Promega) is a homogeneous method to measure the number of viable cells in culture. The end point readout of this assay is based on quantitation of intracellular ATP, an indicator of metabolic activity, using the luciferase reaction. Luciferase catalyzes the oxidation of beetle Luciferin to oxyluciferin and light in the presence of ATP. The luminescent signal is proportional to amount of ATP present.
Using the CellTiter-Glo luminescent cell viability assay, the amount of cellular ATP was measured in the lymphoblastoid cell line with complete culture medium following compound treatment for 24 hours. The assay was performed in opaque white Kalypsys 1536-well plates. In the screen, tetraoctylammonium bromide was used as positive control. Library compounds were measured for their ability to cause acute toxicity in the cell line, as reflected by a decrease in intracellular ATP levels, in a concentration-dependent manner. […] AC50 values were determined from concentration-response data modeled with the standard Hill equation.
qHTS protocol for CellTiter Glo lymphoblastoid cellular assay
[Step] [Parameter] [Value] [Description]
1. Reagent; 5 uL; 2500 lymphoblastoid cells/well
2. Time; 5 hr; 37 C incubation
4. Controls; 23 nL; Tetraoctylammonium bromide 6.4pM to 92 uM
5. Time; 24 hr; 37 C incubation
6. Reagent; 5 uL; CellTiter Glo reagent
7. Time; 30 min; Room Temperature
8. Detection; Luminescence; Viewlux plate reader
Keywords: cell viability, cytotoxicity, lymphoblastoid cell line, luminescence, NTPHTS, NTPHTS_NCGC, NIEHS, DSSTox, MLSMR, MLSCN, NIH Roadmap, qHTS, NCGC

| Structure (SMILES) | activity change, negative = cytotoxicity |
| --- | --- |
| O=[N+]([O-])c1cccc(O)c1 | 3.39% |
| ClCC(Cl)Cl | 2.41% |
| CCOC(=O)CBr | 6.77% |
| Cc1ccc2c(c1N)C(=O)c1ccccc1C2=O | -22.1% |
| CCOP(=S)(OCC)SCCSCC | 9.71% |
| O=[N+]([O-])c1cc(Cl)c(Cl)c(Cl)c1 | -3.16% |
| Nc1ccc(-c2ccc(N)c(Cl)c2)cc1Cl | -19.8% |
| C=C(Cl)CCl | 10.2% |
| ClCCOCCCl | 0.808% |
| O=[N+]([O-])c1ccc(Cl)cc1 | 9.97% |
| Nc1cc(Cl)ccc1Cl | 7.27% |
| O=C(Cl)OCc1ccccc1 | 7.1% |
| ClCC(Br)CBr (stereo not given) | 4.63% |
| NC1CCC(CC2CCC(N)CC2)CC1 (stereo not given) | -11.7% |
| CCBr | 12.6% |
| Oc1cccc(Cl)c1 | 13.3% |
| C=COC(C)=O | 15.4% |
| Cc1ccc(N)c(C)c1 | 10.8% |
| CN(C)c1ccc(N=Nc2ccccc2)cc1 | -7.31% |
| ClC=CCl | -16.2% |

| Structure (SMILES) | activity change, negative = cytotoxicity |
| --- | --- |
| Nc1ccc(-c2ccccc2)cc1 | -3.83% |
| N#CC(O)c1ccccc1 (stereo not given) | -2.79% |
| Cc1cccc(N)c1C | -6.59% |
| O=[N+]([O-])CCO | -0.375% |
| CC(C)(Cl)[N+](=O)[O-] | 20.9% |
| CC(C)[C@]12CC(=O)[C@H](C)[C@H]1C2 | 21% |
| CCCN(CCC)c1c([N+](=O)[O-])cc(C(F)(F)F)cc1[N+](=O)[O-] | 9.1% |
| Nc1c(Cl)cc([N+](=O)[O-])cc1Cl | 2.65% |
| Nc1ccc(-c2ccc(N)cc2)cc1 | -9.76% |
| OCCCCO | -0.748% |
| O=C(O)CBr | -3.46% |
| CC(=O)[O-].CC(=O)[O-].CC(=O)[O-].[Cr+3] | 9.17% |
| Clc1cc(Cl)c(Cl)c(Cl)c1 | 8.16% |
| c1ccc(P(c2ccccc2)c2ccccc2)cc1 | 3.68% |
| CCCCC(CC)COC(=O)c1ccc(C(=O)OCC(CC)CCCC)c(C(=O)OCC(CC)CCCC)c1 (stereo not given) | 15.3% |
| CN(C)C(=O)Nc1ccc(Cl)cc1 | 4.9% |
| C=C(Cl)CSC(=S)N(CC)CC | -11.3% |
| CCCCOCC1CO1 (stereo not given) | 19% |
| Oc1ccc(Cl)c(Cl)c1 | 13% |
| CC(C)(OOC(C)(C)c1ccccc1)c1ccccc1 | -1.81% |
